Screening data from PubChem.
Most compounds without a hit are left out; they make up all but 19% or so of the library.
HT1080 IDH1KD tx: toxicity to HT-1080 IDH1 knockdown cells (counter line); Potency, µM (highest dose often 46.1 µM), inactives show at the top dose activity, negative = toxicity, hits mostly cytotoxic; 2% of 360,000 active; HT-1080 IDH1 knockdown viability, ATP luminescence, 48 h;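 note: potency is the fitted concentration of half-maximal effect; 0% = DMSO wells and -100% = cell-free medium wells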
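Assay cells: HT-1080 with IDH1 knockdown, 750 per well, RPMI/5% FBS. Exposure: 48 h at 37 °C following 2 h pre-incubation. Read: CellTiter-Glo luminescence; fitted concentration-response, curve class assigned.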
IL-1B inflam inh: blocks inflammasome-driven IL-1 beta release | THP-1 LPS/ATP IL-1B secretion, AlphaLISA, 16 h; hits give low values | activity change, % at 57.5 µM | 4.7% of 360,000 active; in the data active = activity change below about -50%; inconclusive = mostly about -30% to -49%
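THP-1 cells pretreated 1 hr with compounds (up to 57.5 uM final), then stimulated with LPS (250 ng/mL final) plus ATP (1.25 mM final); secreted IL-1B measured by AlphaLISA after 16 hr, decreased signal indicating inhibition.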
HT1080NT lethal: kills 2HG-producing HT-1080-NT fibrosarcoma cells; HT-1080-NT fibrosarcoma viability, CellTiter-Glo ATP luminescence, 48 h; Potency, µM (titrated, usually from 46.1 µM), for the others: at the highest dose activity, negative = less viability, usual class: cytotoxic; AID 686970; 1.6% of 360,000 active;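 note: NT is the 2HG producing partner of a matched IDH1 knockdown line; potency is the fitted concentration of half-maximal effect; 0% = DMSO-treated cells and -100% = media-only wells without cells; nearly all actives have a fitted effect of over 55% in size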
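Compounds were tested in concentration-response format on HT-1080-NT cells for 48 hours at 37 degrees C. Cell viability came from CellTiter-Glo luminescence; curves were classified by r2, response magnitude and activity.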
ELG1 DNA repair: inhibitors of ELG1-dependent DNA repair in HEK293T cells; Potency, µM (titrated, usually from 46.1 µM), without a hit: at the highest dose activity change, negative = inhibition, most hits filed as inhibitors; HEK293T ELG1-luciferase reporter, luminescence, 16 h; DNA damage induced by 5-fluorouridine; 2.3% of 330,000 active; note: potency is the fitted concentration of half-maximal effect; nearly all actives have a fitted effect of over 55% in size
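In this reporter screen, reduction of luminescence relative to DMSO vehicle indicated activity. Compounds and 5-fluorouridine were added together to 2,000 cells per well, incubated for 16 hr at 37 °C, then developed with ONE-Glo.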
DT40 TDP1 CPT: DT40-hTDP1 cell growth loss with CPT; chicken DT40 Tdp1-/-;hTDP1 cells + 20 nM CPT, ATP luminescence, 48 h; 12% of 420,000 active; Potency, µM (doses to about 46.2 µM), inactives show at the top dose activity change, negative = growth inhibition, actives largely listed as inhibitors; AID 686979; note: potency is the fitted concentration of half-maximal effect; nearly all actives have a fitted effect of over 55% in size
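Cell growth measured by CellTiter-Glo luminescence after a minimum 48 h, 37 C compound exposure with 20 nM CPT in Tdp1-knockout DT40 cells stably expressing hTDP1, seeded 400/well; qHTS titration format.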
DT40 TDP1 no CPT: qHTS for Inhibitors of human tyrosyl-DNA phosphodiesterase 1 (TDP1): qHTS in cells in absence of CPT | DT40 Tdp1-/- hTDP1 cells, no CPT, ATP luminescence, 48 h | 15% of 420,000 active | Potency, µM (top dose mostly 46.2 µM), without a hit: at the top dose activity change, negative = growth inhibition, usual class: inhibitors; note: potency is the fitted concentration of half-maximal effect; nearly all actives have a fitted effect of over 55% in size
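Seeded 400 DT40-hTDP1 cells/well (vehicle DMSO, no 20 nM CPT); pinned compounds; ≥48 hr at 37 °C; CellTiter-Glo luminescence as viability measure.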
Active calls of the source: *; ? = inconclusive; · = no result shown; ! = not confirmed by another sample. Unless noted, calls come from the whole dose curve; as a rule, active = well fitted curve in the direction sought with a large enough effect; inconclusive = small, poorly fitted or top-dose-only effect, or another doubt; inactive = no such curve, though single readings can be large; an effect the other way counts as inactive or inconclusive. Unless noted, % is set by controls: 0 for no effect and ±100 for the full control effect.

SMILES	HT1080 IDH1KD tx	IL-1B inflam inh	HT1080NT lethal	ELG1 DNA repair	DT40 TDP1 CPT	DT40 TDP1 no CPT
Cc1ccc(S(=O)(=O)Nc2ccc3c(c2)C(=O)c2ccccc2-3)cc1	?	29	?	·	?	?
CN(C)c1cccc2c1c(NC(=O)Nc1ccc(Cl)cc1Cl)nn2C	0%	-25	5%	10%	-21%	-26%
CN(c1ncnc(N)c1[N+](=O)[O-])C1CCS(=O)(=O)C1 (configuration not stated)	5%	6	0%	?	?	?
Cc1nn(Cc2c(Cl)cccc2Cl)c(C)c1NC(=O)c1sc2ccccc2c1Cl	?	7	?	0%	18µM*	16µM*
COCCNC(=O)C1(C)CCCN(Cc2csc(-c3ccc(Cl)cc3)n2)C1 (configuration not stated)	-8%	0	13%	·	12µM*	13µM*
CC(=O)Nc1ccc(NC(=O)c2csc([C@@H]3C[C@H](O)[C@@H](CO)O3)n2)cc1	18%	34	24%	·	-14%	-11%
CC(=O)N(O)CCCCCNC(=O)CCC(=O)N(O)CCCCCNC(=O)CCC(=O)N(O)CCCCCN	?	60	?	-19%	21µM*!	12µM*!
Cc1cccc(CNC(=O)c2ccc(N3Cc4ccccc4Oc4ncccc43)s2)c1	·	·	·	·	?	-83%
O=C(c1cccc(NS(=O)(=O)c2ccc(F)c(F)c2)c1)N1CCN(Cc2ccccc2)CC1	-7%	0	-2%	0%	?	?
Cc1nc2cc(NS(=O)(=O)c3c(C)c(C)cc(C)c3C)ccc2s1	13µM*	-3	13µM*	?	20µM*	11µM*
O=C(CN1C(=O)/C(=C\c2cccc(Br)c2)Oc2ccccc21)NCCCN1CCOCC1	-24%	-52*	8%	0%	?	18µM*
COc1ccc(Cl)cc1NC(=S)N(CCN1CCOCC1)C1CCN(C(C)=O)CC1	0%	5	15%	7%	20%	0%
CCOc1cc(/C=C2\COc3ccccc3C2=O)ccc1OCC(=O)N(C)C	23µM*	-98*	26µM*	?	?	10µM*
COc1ccc2c(c1)sc1ncc(C(=O)NCc3cccc(C)c3)c(=O)n12	·	·	·	·	4%	5%
CCOc1ccc(N/C(C)=C/C(=O)c2ccc3c(c2)OCCO3)cc1	-14%	-77*	21%	?	-21%	?
CC1C/C(=N/NC(=O)c2cccc(F)c2)c2ccc(O)cc2C1 (configuration not stated)	5%	-2	9%	-5%	22µM*	?
Cc1cc(=O)[nH]c(SCC(=O)NC(c2ccccc2)c2ccccc2)n1	9%	30	12%	8%	-15%	?
COCCCNC(=O)Cn1c(=O)n(-c2ccc(C)cc2)c(=O)c2c1c1cc(C)ccc1n2C	·	·	·	·	-28%	?
CCN1CCN(c2ncc3c(n2)CCN(Cc2cc(F)cc(F)c2)C3)CC1	·	·	·	·	15µM*	15µM*
CC(C)CCN(C(=S)Nc1cccc(F)c1)C1CCN(C(C)C)CC1	-19%	-92*	-2%	?	10%	7%
Clc1nnc(N2CCCCC2)c2ccccc12	-9%	-81*	-6%	?	?	?
CN1CCc2cc3c(c4c2[C@H]1[C@H](O)c1ccccc1-4)OCO3	-2%	-62*	2%	-2%	18µM*	?
CN(C)c1ccc(C(=O)n2nnc3ccccc32)cc1	16µM*	·	?	?	23µM*	?
Cc1cc(C)cc(OCCCn2c(-c3ccc(Cl)cc3)nc3ccccc3c2=O)c1	·	·	·	·	-13%	-3%
Cc1ccc(S(=O)(=O)c2nc(-c3ccccc3Br)oc2N(C)C)cc1	?	15	-23%	·	21µM*	?
SMILES	HT1080 IDH1KD tx	IL-1B inflam inh	HT1080NT lethal	ELG1 DNA repair	DT40 TDP1 CPT	DT40 TDP1 no CPT
Cc1ccc(-n2ncc3c(SCC(=O)NNC(=O)c4ccco4)ncnc32)cc1	-4%	9	-13%	20%	18%	-16%
CN(C)c1ccc2nc3ccc(=[N+](C)C)cc-3sc2c1	21µM*	?	7.3µM*	0.73µM*	1.2µM*	0.0073µM*
COc1ccc(-c2noc(CN3CCN(c4ccccc4)CC3)n2)cc1	-11%	17	-16%	?	?	-22%
Cc1ccc2cccc(NC(=S)NC(=O)c3ccn(C)n3)c2n1	7.9µM*	20	7.9µM*	?	?	?
Oc1ccc(/C=N/Nc2cc(N3CCOCC3)nc(N3CCOCC3)n2)cc1O	-2%	25	-1%	?	?	21µM*
CC(O)C(NS(=O)(=O)c1ccc(Cl)cc1)C(=O)OCC(=O)c1ccc2c(c1)NC(=O)CO2 (configuration not stated)	13%	13	4%	·	-15%	7%
CC1(C(=O)Nc2cccc(NS(C)(=O)=O)c2)Cc2c(-c3ccc(C(N)=O)cc3)ccnc2O1 (configuration not stated)	13%	19	7%	·	-16%	-5%
Cc1ccc(N2CC(NC(=O)c3cc4ccccc4o3)CC2=O)cc1C (configuration not stated)	·	·	·	·	-27%	-20%
COc1cccc(CNC(=O)C(c2ccc(Cl)cc2)C(C)C)c1 (configuration not stated)	20%	1	2%	-11%	-26%	-21%
COc1ccc(CNC(=O)c2cc(=O)[nH]c3ccc(S(=O)(=O)N4CCCC4)cc23)c(OC)c1	·	·	·	·	-1%	-16%
COc1ccc(C2=CC(=O)N(Nc3ccccc3)C2=O)cc1	16µM*	-55*	?	?	18µM*	21µM*
